Beta cell apopt: beta cell apoptosis inhibition; INS-1E cytokine-induced death, ATP luminescence, 48 h; percent of positive-control rescue, neutral wells zero; protection from apoptosis, % (no concentration beside the values); hit rate 0.8% among 300,000; AID 435005;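 active = Every replicate reaches about 75%, or at least half do and their mean reaches it too, limit read from the data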;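 note: 0% = cytokine-treated negative control wells and 100% = positive control rescue; higher means more ATP so stronger rescue from cytokine killing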
SKKanGAS inh: inhibitors of SKKanGAS S. pyogenes growth in kanamycin (SK-promoter or general growth effect); BacTiter-Glo, 6 h; inhibition, % at 7.5 µM; hit rate 1.3% among 300,000;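 active = mean replicate score, as percent of positive control median, at least 50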;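 note: strain carries kanamycin resistance gene driven by streptokinase promoter and grows in 40 µg/ml kanamycin; loss of luminescence reflects streptokinase promoter inhibition or plain growth inhibition; 0% = median of DMSO wells and 100% = positive control at its reference dose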
MPTP inh: permeability transition pore inhibition; AID 602449; isolated mouse mitochondria, Ca2+ swelling absorbance, 30 min; hit rate 1.4% among 360,000; inhibition, % at 10 µM;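 active = inhibition of 50% or more, scaled per plate between neutral and stimulator controls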;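 note: 0% = DMSO wells given calcium and 100% = 1 mM EGTA wells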
GRIN3A LBD mod: NR3A (human) ligand-binding domain modulation | hit rate 2.5% among 340,000 | NR3A LBD differential scanning fluorimetry, Tm shift; 0% = protein alone, 100% = glycine-bound protein | Tm shift relative to glycine control, % at 25 µM;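 active = melting temperature shift of at least 10% of the positive control shift, at one fixed dose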
CSC inhib: cancer stem cell inhibition; cancer stem cell-like cells viability, luminescence; inhibition, % at 7.5 µM; AID 2717; hit rate 1.1% among 300,000; in the data active = inhibition above about 75%; tested in HMLE shEcad cells
Mdm2 MdmX PPI: disrupts the human Mdm2-MdmX interaction; O15151+Q00987; hit rate 3% among 330,000; SaOS-2 split-luciferase Mdm2/MdmX complementation, luminescence; inhibition, % at 8 µM;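 active = inhibition of at least 50% at 8 µM in the primary screen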
Target sequence (O15151 whole entry, looked up): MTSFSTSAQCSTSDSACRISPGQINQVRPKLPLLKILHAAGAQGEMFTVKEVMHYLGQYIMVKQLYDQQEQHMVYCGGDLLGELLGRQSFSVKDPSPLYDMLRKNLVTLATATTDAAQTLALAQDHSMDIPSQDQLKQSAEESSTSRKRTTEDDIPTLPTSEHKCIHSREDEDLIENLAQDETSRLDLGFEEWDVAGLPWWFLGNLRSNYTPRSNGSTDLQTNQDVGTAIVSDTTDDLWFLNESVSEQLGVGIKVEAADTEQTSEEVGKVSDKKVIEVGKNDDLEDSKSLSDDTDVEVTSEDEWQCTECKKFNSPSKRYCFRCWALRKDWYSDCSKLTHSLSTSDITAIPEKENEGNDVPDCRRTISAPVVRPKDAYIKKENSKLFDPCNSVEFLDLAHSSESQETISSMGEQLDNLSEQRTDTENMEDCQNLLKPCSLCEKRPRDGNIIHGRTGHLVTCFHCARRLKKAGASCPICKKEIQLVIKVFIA
Target sequence (Q00987 whole entry, looked up): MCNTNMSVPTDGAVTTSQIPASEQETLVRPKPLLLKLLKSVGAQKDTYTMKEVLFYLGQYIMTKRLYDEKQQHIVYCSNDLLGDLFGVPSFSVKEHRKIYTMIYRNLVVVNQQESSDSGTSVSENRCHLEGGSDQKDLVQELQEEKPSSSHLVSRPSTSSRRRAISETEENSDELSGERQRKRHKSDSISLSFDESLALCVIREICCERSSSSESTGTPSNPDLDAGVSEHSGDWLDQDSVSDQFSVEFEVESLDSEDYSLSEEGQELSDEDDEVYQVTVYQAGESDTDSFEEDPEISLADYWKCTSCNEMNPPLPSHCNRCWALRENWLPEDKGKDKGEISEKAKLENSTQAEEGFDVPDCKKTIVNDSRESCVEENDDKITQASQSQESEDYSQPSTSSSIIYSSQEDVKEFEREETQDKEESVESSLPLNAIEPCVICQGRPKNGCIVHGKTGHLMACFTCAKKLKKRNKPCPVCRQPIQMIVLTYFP
The depositor's hits bear a star; x = no result given. Rows were chosen to be rich in hits. Some 6.9% of all compounds tested hit in one or more screens of this group.

SMILES | Beta cell apopt | SKKanGAS inh | MPTP inh | GRIN3A LBD mod | CSC inhib | Mdm2 MdmX PPI
CN(C)/C=C1\C(=O)Oc2ccccc2C1=O | x | 5.8 | 0.5 | -0.6 | -3.1 | 1.5
Cc1nc2sc(C(=O)c3ccccc3)c(N)c2c(C)c1C | 0.1 | 7.3 | -2.1 | 0.7 | 3.7 | -0.4
O=C(CN(C(=O)C1CSC(=O)C1)c1ccc(F)cc1)NCc1ccc2c(c1)OCO2 (configuration not stated) | 0.9 | 0.6 | -0.4 | -1.5 | 13.3 | 14.4
Cc1[nH]n(-c2ccccc2)c(=O)c1/C=N\NC(=O)C1COc2ccccc2O1 (configuration not stated) | 78.4* | 65.3* | 0.0 | -8.7 | 7.6 | 7.7
COCC(C)NC(=O)NC1(C(F)(F)F)Oc2ccc(Cl)cc2O1 (configuration not stated) | 0.7 | 0.9 | 2.3 | -0.8 | 79.7* | 3.0
Cc1ccc(C(=O)N2CC(C)CC(C)C2)cc1NC1=NC2CS(=O)(=O)CC2S1 (configuration not stated) | 2.3 | -1.9 | 0.6 | 3.4 | -2.2 | 10.9
O=C(Cc1csc(NC(=O)Nc2cccc(Cl)c2)n1)NCc1ccccn1 | 4.9 | 86.2* | 14.5 | -0.4 | x | -35.1
Cc1onc(-c2c(F)cccc2Cl)c1C(=O)N1CCN(c2ncc(Br)cn2)CC1 | x | 3.5 | 0.8 | -1.3 | -1.6 | -10.9
COc1ccccc1OCCCOc1c(C)cc(C)cc1Br | -2.6 | 21.7 | 0.7 | 16.4* | 10.7 | 4.6
O=C(COc1ccccc1)NC1C(=O)N2C(C(=O)O)=C(Cl)CSC12 (configuration not stated) | 1.0 | 101.7* | 2.2 | 0.2 | -22.4 | -30.8
O=C(Nc1ccc(S(=O)(=O)N2CCOCC2)cc1)c1cccc(Br)c1 | 3.1 | -5.0 | -0.4 | 30.5* | 2.5 | -1.4
C=C1CCC2C(C)(C(=O)O)CCCC2(C)C1CCC(CO)CCO (configuration not stated) | x | x | -0.5 | x | x | x
S=C(NNC(=S)Nc1ccccc1)Nc1ccccc1 | -8.2 | -12.9 | 7.0 | 34.5* | 3.6 | -30.1
O=C(NC1CCCC1)c1ncn[nH]1 | -5.7 | 0.3 | -0.4 | -10.2 | -11.9 | -8.0
CCOc1ccc(CN(C)C(=O)CCc2ccc(S(=O)(=O)N3CCCCCC3)cc2)cc1 | x | x | 0.2 | -1.0 | x | 9.4
Cc1ccc(C)c(-c2cc(C(=O)Nc3nccs3)c3ccccc3n2)c1 | 6.6 | 20.1 | -0.4 | -1.1 | x | -3.9
CC(=O)NC(CC(=O)OCC(=O)N1CCN(S(=O)(=O)c2ccc(Cl)cc2)CC1)c1ccccc1 (configuration not stated) | -3.4 | -0.8 | -2.3 | 1.8 | -1.9 | 15.4
COc1ccc(C(=O)NC(=S)N(C)C2CCCCC2)cc1 | -2.1 | x | -0.8 | -6.4 | -19.2 | -7.6
CCCCOc1ccccc1C(=O)NNC(=S)NC(=O)c1ccccc1[N+](=O)[O-] | 66.8 | 76.9* | 5.8 | -5.2 | 20.0 | 41.9
Cc1cc(C(=O)NNc2ccc(Cl)cc2)no1 | -6.7 | -2.3 | 1.5 | 0.0 | 117.4* | 5.8
CN1CCN(CC(=O)Nc2nc(-c3ccccc3)cs2)CC1 | -1.1 | -0.4 | 0.5 | 13.1* | 3.0 | -2.8
Nc1nonc1-n1nnc(C(=O)N/N=C/c2ccoc2)c1-c1ccccc1 | -9.0 | -1.2 | -1.0 | -1.5 | -0.3 | 1.5
CCOC(=O)c1cc(-c2ccc3c(c2)OCCO3)nc2c1c(C)nn2CCC#N | 6.4 | 80.6* | -2.6 | -0.8 | -4.3 | 40.9
NS(=O)(=O)c1ccc(CCNS(=O)(=O)c2cccc3nsnc23)cc1 | -0.2 | 4.9 | 0.0 | -1.3 | x | -13.6
Cc1ccccc1Nc1nnc(SCC(=O)NCC2CCCO2)s1 (configuration not stated) | -0.3 | x | -1.2 | 0.2 | 0.6 | 7.4
SMILES | Beta cell apopt | SKKanGAS inh | MPTP inh | GRIN3A LBD mod | CSC inhib | Mdm2 MdmX PPI
Cc1ccc(S(=O)(=O)NCC(=O)N(CC(=O)NCC2CCCO2)Cc2ccc(Cl)cc2)cc1 (configuration not stated) | -0.8 | 0.3 | -0.6 | 0.8 | 4.5 | -6.1
CC(=O)c1ccc(NC(=S)Nc2ccc3cn[nH]c3c2)cc1 | -12.7 | -17.7 | 0.2 | 10.2* | 5.0 | 21.9
NS(=O)(=O)c1ccc(CNc2ncnc3sccc23)cc1 | -0.8 | -0.6 | -0.9 | -4.0 | -13.0 | -6.8
NS(=O)(=O)c1ccc(NC(=O)c2cc(-c3cc(Cl)ccc3O)n[nH]2)cc1 | 10.8 | 1.4 | 1.5 | 33.6* | 26.8 | 24.0
O=C1N(Cc2ccccc2)c2ccccc2OC1(F)F | x | x | 1.1 | x | x | x
CCN1C(=O)c2ccc(C(=O)Nc3cccc(C(=O)O)c3)cc2C1=O | -4.2 | 14.3 | -0.4 | 1.4 | 0.8 | 5.4
Cc1ccc(NC(=S)N/N=C/c2c(C)[nH]c3ccccc23)cc1 | 9.5 | 3.6 | 2.8 | 22.4* | 96.9* | 24.6
CNC(=S)Nc1ccc(-c2nc3ccc(C)cc3s2)cc1 | 6.0 | -15.6 | 1.9 | 28.3* | 9.8 | -229.6
CCOC(=O)c1sc(=S)n(C)c1NC(=O)c1ccccc1C | -5.7 | 2.1 | 4.9 | 14.4* | -4.8 | 8.0
O=C(COC(=O)c1cccc(Br)c1)Nc1ccc2[nH]c(=O)[nH]c2c1 | x | 3.4 | -0.4 | 2.4 | -10.2 | 1.6
CCOC(=O)c1sc(/N=C/c2ccc(O)cc2O)cc1C | -28.3 | 3.7 | 0.7 | 14.4* | 0.1 | -1.7
Cc1cc(Br)ccc1NC(=O)CN1C(=O)C2CC=CCC2C1=O (configuration not stated) | 1.5 | x | -0.2 | 1.8 | 5.0 | 1.6
O=C(NC(=S)Nc1cccc(Cl)c1N1CCOCC1)c1cccs1 | -4.7 | 13.2 | 0.3 | -7.7 | -4.2 | 25.9
CCOC(=O)C1=NOC(CNC(=O)c2c(-c3ccccc3Cl)noc2C)C1 (configuration not stated) | -8.9 | -8.1 | -0.9 | 13.6* | x | 21.6
O=C1c2ccccc2C(=O)c2cc(N3CCCCC3)ccc21 | x | x | 2.1 | 38.3* | x | x
O=C(Nc1nnc(-c2ccco2)o1)c1cccc(Cl)c1 | -3.7 | 88.1* | 0.2 | -2.3 | 18.8 | 28.1
C/C=C1\NC(=O)[C@H](CC(N)=O)N(C)C(=O)C([C@@H](C)O)NC(=O)C(CCCc2ccc(OC)cc2)NC(=O)[C@H](C(C)C)NC(=O)/C(=C\C)NC(=O)[C@H](O)[C@@H](C[C@@H](O)CCCCCCC)NC(=O)[C@H](C)NC(=O)CN(C)C(=O)[C@H](CCC(N)=O)NC1=O (some centres not stated) | x | x | 2.6 | -1.9 | x | x
NC(=O)COc1ccc(/C=N\NC(=O)CC(=O)NCCc2ccccc2)cc1 | 2.0 | 4.4 | -0.6 | 0.5 | -6.9 | 2.9
O=C(Nc1cccc(C(=O)Nc2ccccc2C(=O)O)c1)c1cccc(Cl)c1 | -2.2 | 22.5 | 11.4 | 13.6* | 18.7 | -6.5
COc1ccc(NC(=S)Nc2cc(C)[nH]n2)cc1Cl | 0.6 | -12.0 | 0.1 | 12.1* | 1.2 | -6.1
COc1ccccc1NC(=O)CSc1nnc(C2CCCCC2)n1-c1ccccc1 | -5.8 | -1.4 | 1.2 | -2.3 | 82.0* | 30.9
C=CCn1c(Cc2cccs2)nnc1SCC(=O)c1ccc2ccccc2c1 | -10.1 | -2.6 | 1.0 | 15.7* | 38.3 | 2.7
COc1cc(C=c2c3ccccc3n3c2cc(-c2ccccc2)[n+]3C)cc(OC)c1OC | x | x | -3.7 | -4.4 | x | x
O=C(c1ccccc1)c1ccc(OCCCN2CCCC2)cc1 | -3.9 | -0.3 | 0.6 | -1.9 | 61.7 | -29.1
